What follows are molecules tested against Glucose transporter (Leishmania mexicana) (UniProt O61059) (assay: ST_JUDE_LEISH: Cytotoxicity at 2uM final concentration against transgenic Leishmania Mexicana promastigotes LmGT2 that are glucose transport deficient and complemented with the L. Mexicana glucose transporter 2. Activity is measured by DNA content using SYBR green in vitro).
Type: functional

Q: Which inhibition does the source give for `CC(C)(CNCc1ccc(Cl)c(Cl)c1)c1nc(-c2ccc(Cl)c(O)c2)c(-c2ccncc2)[nH]1` here?
A: 4.37%

Q: With `CNC(=O)c1ccccc1Nc1nc(Nc2ccc(N3CCN(C)CC3)nc2)ncc1C` as the molecule, how does the inhibition read?
A: 9.03%

Q: For `COc1ccc2nccc([C@@H](O)CN3CCC(NCCOc4c(C)cccc4F)CC3)c2c1`, which inhibition is on record?
A: 4.05%

Q: How did the inhibition turn out when `CCn1c(-c2nonc2N)nc2c(-c3ccccc3)ncc(OCCCNCCCN3CCOCC3)c21` was run?
A: 0.55%

Q: Which inhibition does the source give for `COc1ccc2nccc([C@@H](O)CN3CCC(NC(=O)c4cc5ccccc5[nH]4)CC3)c2c1` here?
A: 38.7%

Q: With `CCCCCC(C)N/C(=N/c1ccccc1Br)Nc1ccc([N+](=O)[O-])cc1O` (stereo not given) as the molecule, how does the inhibition read?
A: 0.95%

Q: Which inhibition does the source give for `Cc1ccc(Oc2c(-c3ccccc3CN3CCCC3CN(C)C)cnn(C)c2=O)cn1` (stereo not given) here?
A: 5.57%

Q: Which inhibition does the source give for `Nc1ncc(-c2ccc(S(=O)(=O)Nc3ccc(C(=O)N[C@@H](CCC(=O)O)C(=O)O)cc3)cc2)c(=O)[nH]1` here?
A: 4.44%

Q: With `FC(F)(F)c1cccc(N=C(S)NN=Cc2ccccn2)c1` as the molecule, how does the inhibition read?
A: 1.52%

Q: For `O=C(/C=C/c1cccc(C(F)(F)F)c1)NCCCCCN1CCC(c2c[nH]c3ccccc23)CC1`, which inhibition is on record?
A: 1.4%

Q: Which inhibition does the source give for `CCC(CC)(Cc1ccccc1)NC(=O)[C@H](CC(C)C)Nc1ccc(C#N)c2ccccc12` here?
A: 10.7%

Q: With `O=C(Nc1ccc(C(F)(F)F)cc1)c1ccc(S(=O)(=O)NC2CCCN(CC3CCCCC3)C2)cc1` (stereo not given) as the molecule, how does the inhibition read?
A: 4.45%

Q: How did the inhibition turn out when `COc1cncc(/C=C/c2cncc(C(=O)NCCc3ccc(Cl)cc3Cl)c2)c1` was run?
A: 3.94%

Q: How did the inhibition turn out when `COc1cc(CNCCCNc2nc(=O)c3sccc3[nH]2)c2[nH]cc(Cl)c2c1` was run?
A: 87.6%

Q: How did the inhibition turn out when `OC(CNCc1cccc(Oc2ccc(Cl)cc2)c1)c1cc(C(F)(F)F)cc(C(F)(F)F)c1` (stereo not given) was run?
A: -2.95%

Q: How did the inhibition turn out when `NC(=O)c1cccc(C(=O)Nc2ccc(-c3cccc(-c4nc5cc(C(F)(F)F)ccc5[nH]4)c3)cc2)c1` was run?
A: -2.19%

Q: For `Cc1[nH]c(CNCCCNc2cc(=O)c3ccccc3[nH]2)c(Br)c1Br`, which inhibition is on record?
A: -0.49%

Q: With `C=CCOc1ccc(Cc2cnc(N)nc2N)cc1CCC` as the molecule, how does the inhibition read?
A: 1.19%

Q: How did the inhibition turn out when `CCCCCNC(=N)c1ccc(OCCCCCOc2ccc(C(=N)NCCCCC)cc2)cc1` was run?
A: 5.15%

Q: For `COC(=O)c1ccc2c(c1)nc(Nc1cccc(F)c1)n2CC(O)c1ccccn1` (stereo not given), which inhibition is on record?
A: 2.91%

Q: With `Nc1c(Cl)cc(C(O)CNCCCCCOCCCc2ccc3ncccc3c2)cc1Cl` (stereo not given) as the molecule, how does the inhibition read?
A: 4.94%

Q: `Cc1ccc(Cn2cnc(N3CC(C)NC(C)C3)cc2=O)cc1NC(=O)Nc1ccc(-c2ccccc2)cc1` (stereo not given) was tested. Which inhibition did it give?
A: -0.19%

Q: For `NCCC(=O)Nc1ccc(-c2cnc3[nH]cc(-c4ccc(C(=O)O)cc4)c3c2)cn1`, which inhibition is on record?
A: 0.13%

Q: With `Cc1cc(-c2ccc3c(c2)CCN(CCCOc2ccc4c(c2)CCN4C(=O)/C=C/c2ccccc2Cl)CC3)no1` as the molecule, how does the inhibition read?
A: 4.78%

Q: Which inhibition does the source give for `O=C(Nc1ccc(C(=O)N2CCN(CCN3CCN(c4cccc(C(F)(F)F)c4)CC3)CC2)cc1)c1ccc(C(F)(F)F)cc1` here?
A: 1.69%

Q: For `CCCCOP(=O)(COc1ccc(CCN(CC(O)COc2cccc3[nH]c4ccccc4c23)CC(O)COc2cccc3[nH]c4ccccc4c23)cc1)C1CCCCC1` (stereo not given), which inhibition is on record?
A: 0.82%

Q: For `Cc1cc(F)ccc1N(c1nc(-c2cc(Cl)ccc2Cl)cs1)C1CCNC1` (stereo not given), which inhibition is on record?
A: 4.16%

Q: Which inhibition does the source give for `CC(C)CNCc1cccc(-c2ccc(CNc3ccc4ncccc4c3)cc2)c1` here?
A: -0.62%

Q: Which inhibition does the source give for `CCCCC(N)COc1cccc2c(-c3ccncc3)c(-c3cccc(NC(=O)Nc4ccccc4)c3)nn12` (stereo not given) here?
A: 2.8%

Q: For `CCCn1c(Sc2ccc(C#N)c([N+](=O)[O-])c2)nnc1-c1cc(OC)cc(OC)c1`, which inhibition is on record?
A: 1.24%

Q: With `CN(C)c1ccc(-c2cscc2C(=O)NC2CCCN(Cc3cccnc3)C2)cc1` (stereo not given) as the molecule, how does the inhibition read?
A: -0.28%

Q: `O=C(Nc1cccc(-c2ccc(-c3nc4cc(F)ccc4[nH]3)cc2)c1)c1ccncc1` was tested. Which inhibition did it give?
A: 2.96%

Q: How did the inhibition turn out when `CCN(CC)CCCC(C)Nc1ccnc2[nH]c3ccccc3c12` (stereo not given) was run?
A: 4.63%

Q: For `CN(C)CCOc1cc(NC(=O)c2ccc(-c3ccc(Cl)cc3Cl)cc2)ccc1-c1ccccc1`, which inhibition is on record?
A: -0.43%

Q: How did the inhibition turn out when `Cc1cnc(C(=O)Nc2ccc3c(c2)CCCN(Cc2c[nH]c4cnccc24)C3)cn1` was run?
A: 9.32%

Q: How did the inhibition turn out when `COc1ccc(CN2CCCN(Cc3cccc(NC(=O)c4ccc(-c5ccccc5)cc4)c3)CC2)cc1` was run?
A: -4.3%

Q: How did the inhibition turn out when `COc1ccc(Cl)cc1NC(=O)CN(C)C(=O)c1cnn(-c2ccccc2)n1` was run?
A: 3.11%

Q: With `OC(CN1c2ccccc2Sc2ccccc21)CN(C1CCCCC1)C1CCCCC1` (stereo not given) as the molecule, how does the inhibition read?
A: 3.8%

Q: With `COc1ccc2nc(-c3cc(-c4ccc(NC(=O)CN5CCOCC5)cc4)cnc3N)[nH]c2c1` as the molecule, how does the inhibition read?
A: 11.7%

Q: `Cc1ccnc(NC(=O)c2cc(-c3cccc([N+](=O)[O-])c3)nc3onc(C)c23)c1` was tested. Which inhibition did it give?
A: 4.35%

Source: ChEMBL document CHEMBL3433997, “St. Jude Leishmania screening dataset” (2016)
